SMILES strings stand for the structures. Results filed as inconclusive are left out. Activity calls are given as the source filed them. Calls come from the whole dose curve.
Potency is the fitted concentration of half-maximal effect.

The test is described as follows: VSVG counterscreen qHTS to identify inhibitors of SARS-CoV-2 cell entry (AID 1645847). Note: nearly all actives have a fitted effect of over 65% in size. To be noted: VSV-G pseudotyped particle entry, luciferase; series mostly up to 57.2 µM. From the text: Assay Provider: Wei Zheng, Ph.D.
National Center for Advancing Translational Sciences, National Institute of Health, Rockville, MD.
SARS-CoV-2 spike protein, within the viral envelope, mediates viral attachment and infection of host cells. The SARS-CoV-2 spike protein specifically binds to the host receptor ACE2 (Angiotensin-converting enzyme 2). This interaction promotes endocytosis of the viral particle, additional events lead to viral-host cell membrane fusion and release of the viral contents, allowing viral replication.
While SARS-CoV-2 requires BSL-3 facilities for live virus work, pseudotyped partices (PP) that incorporate SARS-CoV-2 spike proteins without replication elements could facilitate studies on viral entry mechanisms in a BSL-2 setting. This PP cell entry assay could also enable screening of small molecule compound libraries in BSL-2 setting to identify inhibitors of SARS-CoV-2 cell entry.
SEQUENCE No. (e.g., 1, 2, 3, etc.); […] (e.g., Cells, Incubation, Reagent, etc.); VALUE and DESCRIPTION.
1. Cells. Seed 1500 HEK293-ACE2 cells (Expi293F with stable expression of human ACE2) in 2 microL/well media (DMEM, 10% FBS, 1x L-glutamine, 1x Pen/Strep, 1 ug/ml puromycin) in white 1536-well assay plates (Greiner #782073).
2. Incubation. Incubate at 37 degrees C with 5% CO2 overnight (~16 h).
3. Compound. Dispense 23 nL/well compounds in DMSO via pin transfer.
4. Incubation. Incubate for 1 h at 37C 5% CO2.
5. Reagent. Dispense 2 microL/well of vesicular stomatitis virus G glycoprotein (VSV-G) pseudotyped particles (PP). [a] PPs are produced with murine leukemia virus pseudo-typing.
6. Centrifugation. […]
7. Incubation. Incubate at for 48 h at 37C 5% CO2
8. Centrifugation. Remove supernatant with gentle centrifugation using a Blue Washer (BlueCat Bio).
9. Reagent. Dispense 4 microL/well of Bright-Glo Luciferase detection reagent (Promega #E2620).
10. Incubation. Incubate for 5 min at room temperature.
11. Detection. Read luminescence signal (ViewLux plate reader, PerkinElmer). Data was normalized with wells containing VSV-G PP as 100%, and wells containing bald PP (no fusion protein) as 0%.
For the compound `O=C(NC1CC1)c1cccc(-c2ccc3c(NC(=O)C4CC4)n[nH]c3c2)c1`, the Potency is 15.2 µM (active).

Turning to `Cc1ccccc1C(=O)c1ccc(Nc2ccc(Br)cc2N)cc1Cl`, the Potency is 24.1 µM (active).

Take `COc1cc([C@@H]2c3cc4c(cc3[C@H](O)[C@H]3COC(=O)[C@@H]23)OCO4)cc(OC)c1OC`: the Potency was 1.71 µM (active).

In the case of `COC(=O)Nc1nc2ccc(C(=O)c3ccc(F)cc3)cc2[nH]1`, the Potency was 0.961 µM (active).

For `CO[C@H]1C(=O)[C@]2(C)[C@@H](OC)C[C@H]3OC[C@@]3(OC(C)=O)[C@H]2[C@H](OC(=O)c2ccccc2)[C@]2(O)C[C@H](OC(=O)[C@H](O)[C@@H](NC(=O)OC(C)(C)C)c3ccccc3)C(C)=C1C2(C)C`, the Potency was 0.136 µM (active).

Regarding `COc1ccc(Nc2cc(-c3cnc(N)nc3)nc(N3CCOCC3)n2)cn1`, the Potency is 1.08 µM (active).

In the case of `CC[C@H](C)C(=O)O[C@H]1CCC=C2C=C[C@H](C)[C@H](CC[C@@H]3C[C@@H](O)CC(=O)O3)[C@H]21`, the Potency result is “inactive”.

In the case of `Oc1ccc(-c2nc(-c3ccc(F)cc3)c(-c3ccncc3)[nH]2)cc1`, the Potency was 3.04 µM (active).

Consider `N[C@@H](Cc1ccc(O)c(O)c1)C(=O)O`, for which the Potency is 0.429 µM (active).

In the case of `CN1c2ccccc2C(=O)N2CCc3c([nH]c4ccccc34)C21` (stereo not given), the Potency is 3.83 µM (active).

For the compound `O=C(O)c1ccc(Nc2ncc3c(n2)-c2ccc(Cl)cc2C(c2c(F)cccc2F)=NC3)cc1`, the Potency is 1.08 µM (active).

Turning to `COc1cc2c(cc1Cc1cccc(Cl)c1F)c(=O)c(C(=O)O)cn2[C@H](CO)C(C)C`, the Potency is 0.0171 µM (active).

As for `CC(=O)O[C@H]1C(=O)[C@@]2(C)C([C@H](OC(=O)c3ccccc3)[C@]3(O)C[C@H](OC(=O)[C@H](O)[C@@H](NC(=O)c4ccccc4)c4ccccc4)C(C)=C1C3(C)C)[C@]1(OC(C)=O)CO[C@@H]1C[C@@H]2O` (stereo not given in full), the Potency was 0.0681 µM (active).

`C[C@@H]1CCO[C@H]2Cn3cc(C(=O)NCc4ccc(F)cc4F)c(=O)c(O)c3C(=O)N12`: the Potency was 0.0076 µM (active).

Regarding `Nc1ccc(C(=O)Nc2cccc(-c3nc(N4CCOCC4)c4oc5ncccc5c4n3)c2)cn1`, the Potency is 0.0048 µM (active).

As to `Cc1c(-c2ccc(O)cc2)n(Cc2ccc(OCCN3CCCCCC3)cc2)c2ccc(O)cc12`, the Potency was 27.1 µM (active).

Turning to `Cc1cnc(CNC(=O)c2c(=O)c3ccc(N4CCCN(C)CC4)nc3n3c2sc2ccccc23)cn1`, the Potency was 3.12 µM (active).

As for `CCN(CC)CCOCCOC(=O)C(CC)(CC)c1ccccc1`, the Potency entry is “inactive”.

With `C[C@H]1CCC/C=C/C2C[C@H](O)C[C@H]2[C@H](O)/C=C/C(=O)O1` (stereo not given in full), the Potency is 0.857 µM (active).

Take `CC(C)C(=O)Oc1ccc(CO)cc1[C@H](CCN(C(C)C)C(C)C)c1ccccc1`: the Potency is 21.5 µM (active).

With `O=C(Cc1ccc(-c2ccc(OCCN3CCOCC3)cc2)cn1)NCc1ccccc1`, the Potency is 0.171 µM (active).

As to `COc1ccc(S(=O)(=O)Nc2cccnc2Nc2ccc(O)cc2)cc1`, the Potency was 0.541 µM (active).

Turning to `CC(C)c1nn(-c2c(Cl)cccc2Cl)c2nc(Cc3ccc(OCCO)cc3)[nH]c(=O)c12`, the Potency was 0.0541 µM (active).

Turning to `NC(=O)c1cccc2cn(-c3ccc([C@@H]4CCCNC4)cc3)nc12`, the Potency was 2.15 µM (active).

With `CC[C@]1(O)C[C@H]2CN(CCC3=c4ccccc4=N[C]3[C@@](C(=O)OC)(c3cc4c(cc3OC)N(C)[C@H]3[C@@](O)(C(N)=O)[C@H](O)[C@]5(CC)C=CCN6CC[C@]43[C@@H]65)C2)C1`, the Potency is 0.0304 µM (active).

In the case of `O=C(O)C1(Cc2cccc(Nc3nccs3)n2)CCC(Oc2cccc(Cl)c2F)CC1` (stereo not given), the Potency was 12.1 µM (active).

As for `CC(C)[C@H](CO)Nc1nc(Nc2cccc(Cl)c2)c2ncn(C(C)C)c2n1`, the Potency was 8.57 µM (active).

Consider `O=C1NC(=O)C(c2cnc3ccccn23)=C1c1cn2c3c(cccc13)CN(C(=O)N1CCOCC1)CC2`, for which the Potency was 0.215 µM (active).

For the compound `C[N+](C)([O-])CCNc1ccc(NCC[N+](C)(C)[O-])c2c1C(=O)c1c(O)ccc(O)c1C2=O`, the Potency was 10.8 µM (active).

On to `CC(C)c1cnn2c(NCc3ccccc3)cc(N[C@@H](CO)[C@H](O)CO)nc12`, for which the Potency was 0.482 µM (active).

As to `N#CC1(c2cccc(C(=O)Nc3cc(Oc4ccc5nc(NC(=O)C6CC6)sc5n4)ccc3F)c2Cl)CC1`, the Potency is 0.304 µM (active).

In the case of `COc1cc(C)c(Sc2cnc(NC(=O)c3ccc(CNC(C)C(C)C)cc3)s2)cc1C(=O)N1CCN(C(C)=O)CC1` (stereo not given), the Potency is 3.83 µM (active).

In the case of `CO[C@@H]1[C@@H](OC2OC(C)C(OC3CC(C)(O)C(OC(=O)CC(C)C)C(C)O3)C(N(C)C)C2O)[C@@H](CC=O)C[C@@H](C)C(=O)/C=C\C2O[C@H]2C[C@@H](C)OC(=O)C[C@H]1OC(C)=O` (stereo not given in full), the Potency is 17.1 µM (active).

For `C/C(=C\c1csc(C)n1)[C@@H]1C[C@@H]2O[C@@H]2CCC[C@H](C)[C@H](O)[C@@H](C)C(=O)C(C)(C)[C@@H](O)CC(=O)O1`, the Potency was 0.0541 µM (active).

With `Cc1ccc2nc(NCCN)c3ncc(C)n3c2c1`, the Potency is 13.6 µM (active).

With `CC[C@@](C)(Nc1ccnc(-c2c[nH]c3ncccc23)n1)C(=O)NCC(F)(F)F`, the Potency entry was “inactive”.

As to `NCC(=O)Nc1ccc(-n2nc(C(F)(F)F)cc2-c2ccc3c(ccc4ccccc43)c2)cc1`, the Potency is 6.07 µM (active).

On to `CC[C@@]1(O)C[C@H](O[C@H]2C[C@H](N(C)C)[C@H](O[C@H]3C[C@H](O)[C@H](O[C@H]4CCC(=O)[C@H](C)O4)[C@H](C)O3)[C@H](C)O2)c2c(cc3c(c2O)C(=O)c2c(O)cccc2C3=O)[C@@H]1C(=O)OC`, for which the Potency was 3.04 µM (active).

On to `CN[C@H]1CCc2cc(OC)c(OC)c(OC)c2-c2ccc(OC)c(=O)cc21`, for which the Potency was 0.171 µM (active).

For `CCOC(=O)[C@@H](N)Cc1ccc(-c2cc(O[C@H](c3ccc(Cl)cc3-n3ccc(C)n3)C(F)(F)F)nc(N)n2)cc1`, the Potency was 19.2 µM (active).

The record behind these values is PubChem BioAssay (NCATS).
